# Source: PubChem
# TEAD-YAP block: TEAD-YAP interaction inhibition, primary screen, TEAD-YAP interaction inhibitor project, luminescence, HEK-TIYL cells. 640,000 compounds, 1.4% hits. TEAD-Gal4/YAP UAS-luciferase luminescence. inhibition, % at 9.12 µM. AID 1259422, 2018; in the data active means inhibition above about 32%;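 further: 0% = median of test compound wells and 100% = reference inhibitor wells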
# FBW7 act: FBW7 E3 ligase activators, primary screen, biochemical, AlphaScreen, human; 650,000 compounds, 0.13% hits; AID 1259310, 2017; normalized activity (activation), % at 26.1 µM; AlphaScreen FBW7–phospho-cyclin E peptide binding, activator screen; in the data active means normalized activity above about 1.9%;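 further: purified mutant Fbw7 with reduced substrate affinity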
# GPR151 ag: activators of human GPR151, primary screen, cell-based, PathHunter beta-arrestin, luminescence | PathHunter beta-arrestin GPR151 cells | activation, % at 11.2 µM | 650,000 compounds, 1% hits | AID 1508602, 2020 | G-protein coupled receptor 151 (Homo sapiens), Q8TDV0; in the data active means activation above about 4.9%;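 further: 0% = median of compound wells and 100% = cells with positive control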
# Target sequence (Q8TDV0 whole entry, looked up): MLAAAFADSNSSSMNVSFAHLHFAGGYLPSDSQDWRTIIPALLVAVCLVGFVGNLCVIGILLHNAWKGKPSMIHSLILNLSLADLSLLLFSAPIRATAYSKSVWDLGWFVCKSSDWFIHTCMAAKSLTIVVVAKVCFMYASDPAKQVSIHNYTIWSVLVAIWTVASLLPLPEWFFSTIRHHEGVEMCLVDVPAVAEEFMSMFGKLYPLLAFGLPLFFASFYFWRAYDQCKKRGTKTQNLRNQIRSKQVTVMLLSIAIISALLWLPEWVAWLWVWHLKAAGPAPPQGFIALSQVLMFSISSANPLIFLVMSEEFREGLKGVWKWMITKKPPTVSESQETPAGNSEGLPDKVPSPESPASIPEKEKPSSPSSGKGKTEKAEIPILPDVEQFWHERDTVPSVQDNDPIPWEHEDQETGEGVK
# MITF inh: MITF inhibitors, primary screen, biochemical, AlphaScreen, human. Microphthalmia-associated transcription factor (Homo sapiens), O75030. AlphaScreen MITF homodimerization, bead proximity signal. inhibition, % at 2.6 µM. 650,000 compounds, 0.91% hits. AID 1259374, 2018; in the data active means inhibition above about 50%;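 further: 0% = vehicle wells with protein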
# * marks the source's active call; other numbers are inactive results. Sampled rows, rich in hits. Any-hit rate of the full collection: about 3.5%.
SMILES,TEAD-YAP block,FBW7 act,GPR151 ag,MITF inh
CCc1c(C)sc(NC(=O)C2C3C=CC(C3)C2C(=O)O)c1C(=O)OC(C)C (stereo not drawn),63.7*,-0.1,1.4,-4.0
CC(C)(C)c1nc2scc(-c3ccc(Br)cc3)c2c(=O)o1,34.2*,0.2,0.3,9.4
CCOc1cc(C2C(C#N)=C(N)Oc3c2ccc2ccccc32)ccc1O (stereo not drawn),12.1,0.1,-0.3,16.5
Nc1cccc(Oc2ccc3c(c2)C(=O)N(c2cccc(N)c2)C3=O)c1,-2.5,-0.2,2.6,-0.7
O=C(c1ccccc1)N1CCN(C(=O)c2cccc(F)c2)CC1,16.7,0.2,0.2,-4.8
CC(C(=O)c1ccc(-c2ccccc2)cc1)[n+]1ccc2ccccc2c1 (stereo not drawn),56.0*,0.0,0.4,7.4
COc1cc(-c2[nH]nc3c2C(c2ccccc2Br)C(C#N)=C(N)O3)cc(OC)c1OC (stereo not drawn),35.8*,0.0,-0.1,-2.9
Cc1cc(S(=O)(=O)NCC(c2ccc(N(C)C)cc2)N(C)C)ccc1F (stereo not drawn),4.2,-0.1,-0.7,8.3
CCOc1ccccc1NC(=O)CSc1ccc2nc(-c3ccc(OC)cc3)cn2n1,-2.6,0.3,-1.8,16.4
CCCC(=O)NC(c1ccccc1Cl)c1ccc2cccnc2c1O (stereo not drawn),94.9*,-1.4,0.9,52.7*
CCn1c(=O)c2c(nc3n(CCc4ccccc4)c(C)cn23)n(C)c1=O,-3.2,-0.2,3.4,2.3
Cc1cc(C)n(-c2cc(N/N=C/c3ccc(O)cc3O)ncn2)n1,85.0*,-0.3,2.2,17.8
COC(=O)c1ccc(CSc2nc3ccncc3[nH]2)cc1,91.5*,0.3,-2.6,4.2
Cc1nc(C)n(-c2ccc(Nc3nccc(-c4cc(F)cc(N5CCCC5)c4)n3)cc2)n1,1.0,0.0,-0.1,-2.6
c1ccc(-n2cccn2)c(Nc2ccnc(Nc3ccc(N4CCOCC4)cc3)c2)c1,40.3*,-0.4,2.9,5.8
COc1cc(Nc2nc(NC3CC3)c3ncn(Cc4ccc(C(F)(F)F)cc4)c3n2)cc(OC)c1OC,46.8*,0.3,-0.9,20.6
O=c1nc2n(c3ccc(Cl)cc13)CC(O)=C2c1nc2ccccc2[nH]1,1.7,-0.1,3.8,-0.5
Cc1ccc(CN=C(N)Nc2nc(C)cc(C)n2)cc1,54.0*,-0.2,1.6,-0.2
COCCOC(=O)c1ccc(NC(=O)c2ccc(C(C)(C)C)cc2)cc1,45.7*,-1.1,0.3,1.0
c1ccc(-c2nn3cnnc3c3ccccc23)cc1,-14.9,-0.2,1.1,6.3
Nc1nnc(SCC(=O)N2N=C(c3ccc4ccccc4c3)CC2c2ccccc2)s1 (stereo not drawn),51.2*,0.0,-1.5,-0.1
CC(Nc1ncnc2sccc12)c1ccccc1 (stereo not drawn),53.0*,-0.1,3.0,-4.0
O=C(NCc1cccc(Oc2ccc(F)cc2)c1)c1ccccn1,53.6*,-0.1,-0.5,-3.3
COc1ccc(C(=O)C(C)Sc2nc(C)cc(=O)[nH]2)cc1 (stereo not drawn),-2.5,0.6,-2.0,-10.5
O=C(Nc1cc(=O)[nH]c(=O)[nH]1)c1cc(Br)ccc1Cl,54.1*,0.3,-1.0,14.2
SMILES,TEAD-YAP block,FBW7 act,GPR151 ag,MITF inh
Cc1ccc(NC(=O)C2CC3CCCN3C23C(=O)N(C)c2ccccc23)cc1C (stereo not drawn),6.5,-0.1,-0.1,-22.4
CCOC(=O)C1=CN(c2cc(C)cc(C)c2)C=C(C(=O)OCC)C1c1cccc(OC)c1,3.0,-0.1,-0.4,1.4
C=CCN=C1NC(=O)/C(=C\c2ccc3c(c2)OCO3)S1,-2.7,0.1,0.8,1.5
Cc1ccc(C)n1-c1cc(Cl)ccc1C(=O)O,-0.3,-1.1,1.7,81.4*
Cc1ccc(NC2OC(C)C(O)C(O)C2O)cc1C (stereo not drawn),11.1,2.5*,-1.9,4.3
Cc1nc(NC(=O)COc2ccc([N+](=O)[O-])cc2)ccc1I,1.3,0.1,-0.8,15.1
CCc1ccc(C(Nc2ccccn2)c2ccc3ccc(C)nc3c2O)cc1 (stereo not drawn),22.5,0.1,3.0,21.9
Cc1ccc(NC(=O)Cn2nnc(-c3ccccc3NC(=O)c3cccs3)n2)cc1,54.0*,0.1,1.9,1.8
COc1cc(/C=N/NC(=O)CC2C(=O)NN=C2C)cc(OC)c1OC(C)=O (stereo not drawn),2.0,0.0,0.8,0.4
O=C(Cc1ccc(F)cc1)Nc1cc(Nc2ccccc2CO)c(C(F)(F)F)cn1,61.6*,0.1,-1.5,2.9
O=C(CN1C(=O)C2C3C=CC(C3)C2C1=O)Nc1c2ccccc2nc2ccccc12 (stereo not drawn),71.9*,0.0,-0.4,4.3
COc1ccc(OC)c(NS(=O)(=O)c2ccc3[nH]c4c(c3c2)CCCC4)c1,35.4*,-0.1,2.0,-2.1
Cc1ccc(C(=O)N/C(=C\c2ccco2)C(=O)N2CCN(c3ccccn3)CC2)cc1C,10.9,0.1,0.0,4.4
Cn1nccc1Nc1nc(NCCN2CCOCC2)c2ncn(-c3ccsc3)c2n1,49.6*,0.0,-1.6,-0.4
CCCOc1ccc(C2C3=C(CC(C)(C)CC3=O)Nc3ccccc3N2C(=O)CC)cc1OC (stereo not drawn),0.9,-0.1,0.1,7.6
CN=C(C)c1c(O)c2ccccc2oc1=O,9.2,0.2,-0.2,-21.7
CCCCC(=O)NC(c1ccc(Cl)cc1Cl)c1ccc2cccnc2c1O (stereo not drawn),46.1*,-0.5,0.9,17.4
CC(=O)NC(c1ccccc1C)c1ccc2cccnc2c1O (stereo not drawn),84.7*,-0.6,-0.6,23.7
COc1cc(/C=N/Nc2ncnc(N)c2[N+](=O)[O-])ccc1O,34.0*,-0.6,-9.9,9.7
COc1ccc(/C=C2\SC(=Nc3cccc(C)c3C)NC2=O)c(OC)c1,6.2,0.0,1.0,3.9
O=S(=O)(c1ccc(Cl)s1)N1CCc2ccccc2C1,40.9*,0.0,4.8,3.0
CCOC(CCn1c(SCC(=O)NCCc2ccc(OC)c(OC)c2)nc2ccccc2c1=O)OCC,-5.3,-0.1,1.2,-0.7
COCCCNC(=O)CN(c1cc(Cl)ccc1C)S(C)(=O)=O,-5.8,0.1,-0.8,6.7
COc1cccc(C2CC(=O)Nc3cc(C)c(C)cc32)c1OC (stereo not drawn),10.4,-0.1,3.1,0.3
Cc1ccc2nc(-c3ccc(NC(=O)/C=C\C(=O)O)cc3)sc2c1,34.9*,0.1,0.1,-1.4
SMILES,TEAD-YAP block,FBW7 act,GPR151 ag,MITF inh
COc1ccccc1C(=O)Nn1c(-c2ccc(Br)cc2)nc2ccccc2c1=O,7.1,-0.1,0.0,-0.8
CCCCCOC(=O)C1=C(C)NC(=O)NC1c1ccccc1F (stereo not drawn),-1.2,-0.3,2.3,-2.9
CC(=O)c1ccc(-c2ccc(/C=C(\C#N)C(N)=S)o2)cc1,-0.3,-0.1,0.3,-11.9
CC(=O)N1CCN(c2ccc(C(=O)c3cccc(F)c3)cc2)CC1,9.2,0.1,-0.2,8.8
COc1ccc(C(=O)N2CCN(Cc3ccc(SC)cc3)CC2)cc1OC,44.8*,-0.1,-0.9,45.4
CCN(Cc1ccccc1)S(=O)(=O)c1cc(C(=O)Nc2ccc(Oc3ccccc3)cc2)ccc1F,65.8*,0.0,0.6,2.1
COc1cc(/C=N/NC(=S)Nc2cccc(C(=O)O)c2)ccc1O,32.3*,-0.1,-1.9,-3.2
CCCSc1nnc2c(n1)OC(c1c(C)[nH]n(-c3ccccc3)c1=O)Nc1ccccc1-2 (stereo not drawn),-36.6,-0.2,-0.2,61.5*
CCOc1ccc(C(=O)N=C2N=C3C=CC=CN3Cc3ccccc32)cc1,-24.3,0.0,-7.8,-15.2
COc1cc(C2C(C#N)=C(N)Oc3ccc4ccccc4c32)cc(OC)c1OC (stereo not drawn),47.8*,0.2,-0.2,3.9
CCN(CC)Cc1c(C(=O)N/N=C/c2cccc(OC)c2O)nnn1-c1nonc1N,13.8,-0.4,-0.7,60.0*
CCOc1ccc(S(=O)(=O)N2c3ccc(C)cc3C(C)=CC2(C)C)cc1,64.5*,-0.1,1.2,-5.2
Cc1cc(C)cc(C(=O)O/N=C(\N)c2ccccn2)c1,-44.1,0.1,-1.5,15.2
